Assay outcomes (PubChem BioAssay)
Sampled rows, rich in hits. Any-hit rate of the full collection: about 3.1%.
Vif-A3F inh: Vif-A3F binding inhibition | HeLa A3F-eYFP + Vif (tagged APOBEC3F with the HIV-1 protein that degrades it), YFP fluorescence increase | Potency, µM (top dose mostly 46.1 µM) | actives 0.2% (n = 390,000); also: nearly all actives have a fitted effect of over 65% in size
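Fluorescence increase (Ex 488/Em 500-530) after overnight compound treatment at 37 deg C flags inhibition of Vif-driven A3F-eYFP loss in stable HeLa A3F-eYFP/Vif cells seeded overnight beforehand.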
Vif-A3G inh: blocks the Vif interaction with human APOBEC3G. actives 0.076% (n = 410,000). Q9HC16. Potency, µM (highest dose often 46.1 µM), usual class: inhibitors. HeLa A3G-eYFP + Vif (tagged APOBEC3G with the HIV-1 protein that degrades it), YFP fluorescence, overnight; also: nearly all actives have a fitted effect of over 60% in size
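Read-out is eYFP fluorescence (Ex 488/Em 500-530) from Vif-expressing HeLa A3G-eYFP cells; more signal means A3G escaped Vif-mediated degradation. Cells plated overnight, compound pinned in, incubated overnight at 37 deg C.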
TSHR antagonist: antagonists of human thyroid stimulating hormone receptor | P16473 | TSHR-expressing cells, TSH-stimulated cAMP HTRF, 2 h; stronger effect = lower value | activity change, negative = inhibition, % at 11.5 µM | actives 0.2% (n = 330,000) | AID 504810;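 active = activity change below a set negative limit, meaning inhibition stronger than a set level, cut at about -70% in these data; inconclusive = activity change between two set negative limits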
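Competitive HTRF cAMP read-out (cryptate anti-cAMP antibody, cAMP-d2; 30 min, room temperature) in freshly harvested TSHR cells. Compounds added before TSH at EC80 (4nM final), followed by 2 hours' incubation at 37 deg C.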
PLK1 PBD inh: PLK1 (human) polo-box domain binding inhibition; actives 2.8% (n = 360,000); Potency, µM, hits mostly inhibitors; Plk1 PBD binding of FITC phosphopeptide, fluorescence polarization; also: series mostly up to about 57 µM; nearly all actives have a fitted effect of over 65% in size
VDR inh: inhibitors of human vitamin D receptor; P11473; VDR-SRC2-3 peptide fluorescence polarization, 2 h; Potency, µM, most hits filed as inhibitors; actives 0.93% (n = 400,000)
Target sequence (P11473 whole entry, looked up): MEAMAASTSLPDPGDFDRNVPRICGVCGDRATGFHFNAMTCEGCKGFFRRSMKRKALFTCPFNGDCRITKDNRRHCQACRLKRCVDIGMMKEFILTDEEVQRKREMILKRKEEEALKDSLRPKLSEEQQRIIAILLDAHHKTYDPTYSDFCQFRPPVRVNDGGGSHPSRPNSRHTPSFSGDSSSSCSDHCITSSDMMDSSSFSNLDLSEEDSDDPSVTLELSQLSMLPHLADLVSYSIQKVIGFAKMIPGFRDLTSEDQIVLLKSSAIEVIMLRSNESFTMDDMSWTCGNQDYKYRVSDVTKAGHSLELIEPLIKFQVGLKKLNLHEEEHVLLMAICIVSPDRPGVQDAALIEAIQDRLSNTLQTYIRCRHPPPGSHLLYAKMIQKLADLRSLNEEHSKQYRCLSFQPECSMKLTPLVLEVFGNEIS
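Fluorescence polarization assay measuring small-molecule disruption of VDR binding to the coregulator peptide SRC2-3. Compounds were pin-transferred (23 nl) into the reagent mix and incubated 2 h at room temperature before reading.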
Numbers stand for hits; 0 = inactive; ? = inconclusive; - = no result given; ! = repeats disagree. Unless noted, calls follow the shape of the dose curve; as a rule, active = well fitted curve in the direction sought with a large enough effect; inconclusive = small, poorly fitted or top-dose-only effect, or another doubt; inactive = no such curve, though single readings can be large; an effect the other way counts as inactive or inconclusive.

SMILES | Vif-A3F inh | Vif-A3G inh | TSHR antagonist | PLK1 PBD inh | VDR inh
O=C1COc2ccc(C(=O)CSc3nc4ccccc4c(=O)n3-c3ccc(Cl)c(Cl)c3)cc2N1 | 10µM | ? | 0 | 0 | 0
CC(=O)OCON[N+]([O-])=NC(C)C | - | 0 | - | - | 0
CC[n+]1ccccc1/C=C/c1ccc(N(C)C)cc1 | 22.4µM | ? | 0 | 0 | 0
NC(=O)c1c(NC(=O)CCCC(=O)O)sc2c1CCCCCC2 | 0 | 0 | 0 | 26.7µM | ?
OC1CN=C2CCCc3c2n(c2ccc(Cl)cc32)C1 (stereo not given) | 0 | 0 | 0 | 0 | 0
Cc1ccc(-c2ccc(=O)n(CC(=O)NCCc3ccccc3)n2)cc1 | 0 | 0 | - | - | 0
CCN(CC)C(=O)CSc1nc2c(sc(=S)n2-c2ccccc2)c(=O)n1-c1ccc(OC)cc1OC | 0 | 0 | 0 | 3µM | 25µM
Cc1ccc2c(c1)cc(CN(Cc1cccs1)C(=O)c1ccco1)c1nnnn12 | 0 | 0 | 0 | 8.4µM | ?
CCOC(=O)c1cccc(NC(=O)N2CC=C(c3c[nH]c4ccccc34)CC2)c1 | 5µM | ? | - | - | 0
S=C(NCCCc1cnc[nH]1)NCCCN(Cc1ccc(Cl)cc1)c1ncc(Br)cn1 | - | 0 | - | - | 0
O=C(O)Cn1c(C(=O)Nc2nc(-c3ccccc3Cl)cs2)cc2ccccc21 | - | - | - | - | 56µM
CCCCC/C=C\C[C@@H](O)/C=C/C=C\C/C=C\CCCC(=O)O | - | - | - | - | 0
NC(=O)C1CCN(c2nc3ccccc3nc2NS(=O)(=O)c2ccc(Br)cc2)CC1 | 25.1µM | 0 | 0 | 0 | 0
CC(C)C1Cc2c(sc(NC(=S)NC(=O)c3ccccc3)c2C#N)CO1 (stereo not given) | 0 | 0 | 0 | 24µM | 0
C=CCNc1nc(-c2cccs2)c(CC(=O)O)s1 | 0 | 0 | 0 | ? | 0
Oc1ccc(/C=N\Nc2nncc(-c3ccccc3)n2)cc1 | 0 | 11µM | 0 | 0 | 0
COC(=O)c1cc(NC(=O)c2cc3c(-c4ccccc4F)nn(C)c3s2)cc(C(=O)OC)c1 | ? | 0 | - | - | 0
O=C(NCc1ccc(F)cc1)c1cccc2c1C(=O)c1ccc(Cl)cc1S2(=O)=O | - | - | 0 | - | -
CC(=O)N(c1ccccc1)C1SC(=O)N(c2ccccc2)C1=O (stereo not given) | 0 | 0 | 0 | 21µM | 0
CCOC(=O)CSc1c(-c2cccs2)[nH]c2ccccc12 | 0 | 0 | 0 | 0 | ?
COc1ccc(N2C(=O)CC(Sc3nnnn3-c3ccc(F)cc3)C2=O)cc1 (stereo not given) | 0 | 0 | 0 | ? | 0
O=C(COC(=O)c1cc(-c2ccco2)nc2ccccc12)NCc1ccccc1 | 0 | 0 | 0 | 0 | 0
CCc1c(C(=O)NCCc2ccc(N3CCCCC3)cc2)[nH]c2ccc(Cl)cc12 | - | - | 0 | - | 0
O=C(c1cccc(F)c1)N1CCC[C@@]2(CCN(c3cccc(-c4ccccc4)c3)C2)C1 | - | - | - | - | 44.7µM
CCNC(=S)Nc1ccc2c(c1)c(=O)n(C)n2Cc1cccc(C(F)(F)F)c1 | - | 0 | - | 26.7µM | -
SMILES | Vif-A3F inh | Vif-A3G inh | TSHR antagonist | PLK1 PBD inh | VDR inh
CC1CC(C)CN(C(=O)COC(=O)Cc2ccc(Br)cc2)C1 (stereo not given) | 0 | 0 | 0 | 29.9µM | 0
Clc1cccc(N2CCN(c3nc4ccccc4c4nc(-c5ccccc5)nn34)CC2)c1 | 0 | 0 | - | - | 0
O=C1/C(=C/c2ccccc2[N+](=O)[O-])COc2ccccc21 | 0 | ? | 0 | ? | 22µM
Cc1c(C(=O)NN)sc(-c2ccccc2)c1C#N | 0 | 0 | 0 | 0 | 0
COc1ccc(N2CSC3=C(C#N)C(c4cc(OC)ccc4OC)CC(=O)N3C2)c(OC)c1 (stereo not given) | 0 | 0 | 0 | 3.77µM | 15.8µM
C(=C\c1nc2ccccc2nc1/C=C/c1ccc2c(c1)OCO2)/c1ccc2c(c1)OCO2 | - | 0 | - | - | -
O=C(O/N=C1\C(=O)N(c2ccccc2)c2ccccc21)C1CC1 | 0 | 0 | 0 | 0 | 0
CC(C)(C)NC(=O)C(=O)NCCC1=CCCCC1 | 0 | 0 | 0 | 21µM | 0
CN1CCN(C(=O)c2cc(Cl)cc(Cl)c2NC(=O)c2ccco2)CC1 | 0 | 0 | 0 | 27µM | 0
O=C(COC(=O)C(Cc1ccccc1)NC(=O)c1ccc(Cl)cc1)c1ccc(Cl)cc1 (stereo not given) | 0 | 0 | 0 | 11µM | 0
COc1ccc(-n2nnnc2C2CCN(S(=O)(=O)c3cccc(Cl)c3C)CC2)cc1 | 0 | 0 | - | - | 0
CCOc1ccc(OCC)c(NC(=O)CN2CCN(C(=O)c3ccco3)CC2)c1 | 0 | 0 | 0 | 21µM | 0
O=C(NCc1ccco1)C1CCCN1C(=O)Nc1ccc(Cl)cc1 (stereo not given) | 0 | 0 | 0 | 11.9µM | ?
COc1ccc(C(c2c(O)ccc3ccccc23)N2CCOCC2)c(OC)c1 (stereo not given) | 0 | ? | 0 | ? | 70.8µM
O=C1Nc2ccccc2C1=Nc1ccc(Br)cc1 | 0 | 0 | 0 | 0 | 22µM
CCOC(=O)Cc1csc(NC(=O)Nc2ccc(OC(F)(F)F)cc2)n1 | 0 | 0 | 0 | 0 | 0
COc1ccccc1N1C(=O)c2cccc3c(N(C)CCO)ccc(c23)C1=O | ? | ? | 0 | 0 | 0
CN(C)CCCNc1cc(N2CCN(C)CC2)ncn1 | - | 0 | - | - | -
Cc1ccc(-n2c(=O)[nH]c3ncccc3c2=O)cc1 | 0 | 0 | 0 | 0 | 0
O=C(Nc1cc(S(=O)(=O)N2CCCCC2)ccc1O)c1ccccc1NS(=O)(=O)c1ccc(F)cc1 | 0 | 0 | 0 | 26.7µM | 0
CCOc1ccc(NC(=O)N2CC=C(c3c[nH]c4ccccc34)CC2)cc1 | 28µM | ? | - | - | 0
O=C(O)CCn1cc(/C=C/C(=O)c2ccc(Cl)cc2)c(-c2ccc(Br)cc2)n1 | 0 | 0 | 0 | ? | 40µM
CCOC(=O)c1sc(-c2ccc(C)cc2)c(C#N)c1C | 0 | 0 | 0 | 24µM | 0
CC12CCC(C(=O)N(CSC(=S)N/N=C\c3ccccc3)C1=O)C2(C)C (stereo not given) | 0 | 0 | 0 | 3.36µM | 0
O=C(c1cccc(F)c1)N1CCC2(CCCN(c3cccc(-c4ccccc4)c3)C2)CC1 | - | - | - | - | 0
SMILES | Vif-A3F inh | Vif-A3G inh | TSHR antagonist | PLK1 PBD inh | VDR inh
CS(=O)(=O)c1ccc(Cl)c(NC(=O)Cc2ccccc2F)c1 | 0 | 0 | 0 | 27µM | 79µM
COc1cc(C(=S)N2CCC(C)CC2)ccc1O | 0 | 0 | 0 | 24µM | 0
CN1CCc2c(sc3c2C(=O)NC(c2ccc(OC(=O)c4ccc(C(C)(C)C)cc4)cc2)N3)C1 (stereo not given) | 0 | 0 | - | - | 0
CN(C)c1ccc(-c2nn3c(-c4cc(-c5ccccc5)n[nH]4)nnc3s2)cc1 | - | 0 | - | - | 0
CS(=O)(=O)Nc1cccc(C2=NN(S(=O)(=O)c3ccccc3)C(c3ccco3)C2)c1 (stereo not given) | 0 | 0 | 0 | 30µM | 0
CCOC(=O)c1cc2n(c1/N=C/N(C)C)-c1ccccc1C2=O | 22µM | ? | 0 | ? | 0
O=C(Oc1ccccc1)N1CCC[C@@]2(CCN(c3ccccc3)C2)C1 | - | - | - | - | 35.5µM
